Assay results taken from PubChem BioAssay (NCI).
The panel holds about 83,000 compounds, 20% with a hit somewhere; the sample as a whole holds those more often.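 Single-concentration screen, 48 h exposure, 96-well plates. Endpoint: percent growth. Below 10 = active.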 Calls of active or inactive are those of the source.

How the values were obtained:
Assay in all cases: NCI-60 one-dose screen, 48 h (100 = growth as untreated, 0 = no growth, -100 = all killed)
Details in all cases: 10 µM unless noted
[1] = system: HCT-15 colon
[2] = system: HT29 colon
[3] = system: SNB-75 CNS
[4] = system: SNB-19 CNS
[5] = system: U251 CNS
[6] = system: PC-3 prostate
[7] = system: SK-MEL-5 melanoma
[8] = system: UACC-62 melanoma
[9] = system: LOX IMVI melanoma
[10] = system: SK-MEL-28 melanoma

Measured: growth

N=C(N)c1ccc(-c2ccc(-c3ccc(Cl)c(Cl)c3)o2)nc1
inactive: [1] 17.2% | [3] 97.8% | [6] 64.5% | [7] 92.4% | [8] 103% | [10] 99.6%
active: [2] -39.8% | [4] 6.96% | [5] -57.1% | [9] -74.7%

Nc1c(C(=O)c2ccc(Cl)s2)sc2nc3c(cc12)CCCC3
inactive: [1] 107% | [2] 94.2% | [3] 103% | [4] 105% | [5] 97.8% | [6] 88.4% | [7] 96.8% | [8] 106% | [9] 96.8% | [10] 119%

COc1cc(NC(=O)c2cccc(-c3cc(=O)c4c(OC)c(OC)c(OC)cc4o3)c2)cc(OC)c1OC
inactive: [1] 40.7% | [2] 31.1% | [3] 74.7% | [4] 56.3% | [5] 44.9% | [6] 52.4% | [8] 50.5% | [9] 24.4% | [10] 63.5%
active: [7] 8.34%

Nc1ccc(CCCCc2ccccc2)c(Cl)c1
inactive: [1] 89% | [2] 96.3% | [3] 75.2% | [4] 94.6% | [5] 77.7% | [6] 90.1% | [7] 96.4% | [8] 93.4% | [9] 99.2% | [10] 98.8%

CCN(CC)CCOC(=O)N1c2ccccc2Sc2ccccc21
inactive: [1] 102% | [2] 75.9% | [3] 84.2% | [4] 97.8% | [5] 91.8% | [6] 68.8% | [7] 94.2% | [8] 91% | [9] 96.7% | [10] 101%

CC(=O)c1sc(-c2ccccc2)cc1N
inactive: [1] 95.2% | [2] 88.7% | [3] 99.5% | [4] 94.5% | [5] 82.7% | [6] 90.8% | [7] 95.7% | [8] 91% | [9] 104% | [10] 108%

COc1ccc(Nc2ncc(Br)c(NCCCNC(=O)C3CCC3)n2)cc1
inactive: [1] 21.7% | [2] 31% | [4] 33.1% | [5] 19.8% | [6] 39.2% | [7] 44.2% | [8] 56.6% | [10] 54.7%
active: [3] -4.95% | [9] 4.32%

COc1ccc(NC(=O)C(=O)c2c[nH]c3ccc(F)cc23)cc1
inactive: [1] 99.2% | [2] 88.4% | [3] 99.7% | [4] 104% | [5] 91% | [6] 91.5% | [7] 97.4% | [8] 99.3% | [9] 105% | [10] 109%

O=C(NCCOCCOCCNc1cccc2c1C(=O)N(C1CCCNC1=O)C2=O)c1cc2c(o1)C(=O)c1ccccc1C2=O (stereo not given)
active: [1] -65.3% | [2] 2.43% | [3] -98.3% | [4] 3.8% | [5] -36.4% | [6] 4.67% | [7] -98.7% | [8] -81.7% | [9] -59% | [10] -28.6%

Cc1cc(NS(=O)(=O)c2ccccc2)c(OS(=O)(=O)c2ccccc2)cc1C
inactive: [1] 102% | [2] 111% | [3] 89.5% | [4] 98.1% | [5] 99.8% | [6] 89.7% | [7] 102% | [8] 94% | [9] 99.3% | [10] 112%

C=CC(=O)N[C@@H](Cc1ccc(-c2cc(Cl)cc(Cl)c2)cc1)[C@@H](O)[C@H](O)C(=O)O
inactive: [1] 104% | [2] 87.9% | [3] 104% | [4] 98.1% | [5] 92.1% | [6] 89.4% | [7] 99.3% | [8] 89.3% | [9] 98.4% | [10] 107%

Nc1c(-c2nc3ccccc3c(=O)[nH]2)nnn1-c1ccc(Cl)cc1
inactive: [1] 93.1% | [2] 68.7% | [3] 24.7% | [4] 76% | [5] 74.6% | [6] 85.3% | [7] 92.6% | [8] 99.1% | [9] 107% | [10] 81.1%

C/C(=N\NC(N)=S)c1nc2ccc(Cl)cc2[nH]1
inactive: [1] 35.7% | [2] 32.8% | [3] 43.6% | [4] 57.6% | [5] 49.9% | [6] 52.3% | [7] 45.3% | [8] 36.7% | [9] 43.7% | [10] 68.7%

Cc1nn(-c2ccccc2)c2c1C(c1ccc([N+](=O)[O-])cc1)C(C#N)=C(N)O2 (stereo not given)
inactive: [1] 106% | [2] 105% | [3] 87.7% | [4] 102% | [5] 110% | [6] 102% | [7] 122% | [8] 96.1% | [9] 101% | [10] 116%

O=C1Nc2ccccc2/C1=N/N=C/c1ccsc1
inactive: [1] 98% | [2] 112% | [3] 87.8% | [4] 95.5% | [5] 104% | [6] 107% | [7] 101% | [8] 93% | [9] 95.1% | [10] 110%

N[C@H]1CCC[C@@H]1NCCCCN1C(=O)c2cccc3cccc(c23)C1=O
inactive: [1] 83.6% | [2] 26.2% | [3] 75.7% | [4] 77% | [5] 63% | [6] 55% | [7] 91.6% | [8] 95.7% | [9] 26.1% | [10] 90.3%

CCC(C)NCc1ccccc1 (stereo not given)
inactive: [1] 107% | [2] 84.9% | [3] 95.9% | [4] 102% | [5] 102% | [6] 78.1% | [7] 106% | [8] 95.3% | [9] 102% | [10] 112%

C[C@@H](C[C@H](CCOCc1cccnc1)c1ccccc1)c1cc2ccccc2o1
inactive: [1] 91.1% | [2] 78.1% | [3] 85.6% | [4] 94.2% | [5] 93.6% | [6] 75.6% | [7] 98.4% | [8] 81.2% | [9] 95.8% | [10] 102%

Cc1nc2ccc(C(=O)NCc3cc(C(=O)O)c(C)o3)cc2nc1C
inactive: [1] 105% | [2] 95.6% | [3] 79.4% | [4] 101% | [5] 96.8% | [6] 90% | [7] 105% | [8] 94.8% | [9] 94.3% | [10] 103%

CC/C=C/[C@@H]1C=C[C@@H]2CCC[C@H]2[C@@H]1CC[C@H](O)[C@H](C)N
active: [1] -73.8% | [2] 2.11% | [4] -41.2% | [5] -79.7% | [7] -92.8% | [8] -42.1% | [9] -91.6% | [10] -87.1%
inactive: [3] 22.4% | [6] 30.4%

O=C(Nc1ccccc1Cl)OCCN1CCOCC1
inactive: [1] 102% | [2] 75.9% | [3] 111% | [4] 103% | [5] 103% | [6] 77.5% | [7] 108% | [8] 101% | [9] 102% | [10] 110%

Cc1nc(C)c(-c2nn3c(-c4cccc(F)c4)nnc3s2)s1
inactive: [1] 101% | [2] 86.6% | [3] 113% | [4] 93.6% | [5] 93.5% | [6] 89.3% | [7] 92.8% | [8] 96% | [9] 99.9% | [10] 119%

COc1cc(C(=O)/C=C/c2c(-c3ccc(F)cc3)nc3ncccn23)cc(OC)c1OC
inactive: [1] 43.5% | [2] 38.2% | [3] 59.2% | [4] 88.2% | [5] 48.2% | [6] 47% | [7] 30.5% | [8] 52.2% | [9] 36.4% | [10] 49.2%

NS(=O)(=O)c1cnccc1-n1ccc(=O)c(S(N)(=O)=O)c1
inactive: [1] 90.8% | [2] 105% | [3] 73.8% | [4] 88.1% | [5] 96.6% | [6] 86.5% | [7] 103% | [8] 96.9% | [9] 97.1% | [10] 92.5%

CCO/C=N/C1=C(C#N)C(c2ccc(OC)cc2)c2c(c3ccccc3n(C)c2=O)O1 (stereo not given)
inactive: [1] 103% | [2] 104% | [3] 78.1% | [4] 101% | [5] 103% | [6] 98.4% | [7] 102% | [8] 98.7% | [9] 99.1% | [10] 110%

CCOC(=O)c1nnn(-c2ccccc2)c1C1=CN(C)CCC1
inactive: [1] 99% | [2] 99.1% | [3] 89.8% | [4] 108% | [5] 102% | [6] 96.4% | [7] 105% | [8] 100% | [9] 97.3% | [10] 111%

CCc1cc(Cc2cc(CC)cc(C(C)(C)C)c2O)c(O)c(C(C)(C)C)c1
active: [7] 6.03%
inactive: [1] 13.8% | [2] 23.3% | [3] 42.1% | [4] 20% | [5] 16.3% | [6] 15.1% | [8] 25.7% | [9] 10.5% | [10] 46%
